Among the test systems are DU-145 prostate; K-562 leukemia; MALME-3M melanoma; MDA-MB-231 breast; RXF 393 renal; SF-268 CNS; SF-295 CNS; SF-539 CNS; UACC-257 melanoma; M14 melanoma.
Test in all cases: NCI-60 one-dose screen, 48 h (100 = growth as untreated, 0 = no growth, -100 = all killed)
What all share (conditions): 10 µM

Each structure is given as a SMILES string. Compounds without any hit were thinned out: in the full panel of roughly 83,000, 20% have a hit.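 Values shown are percent growth following 48 h exposure of cells in 96-well plates to a single concentration of compound; below 10 was considered active.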 Unmarked numbers belong to inactive results. Calls of active or inactive are those of the source.

Regarding `O=c1oc2ccc(-c3ccc(F)cc3F)cc2c(=O)n1-c1ccc(Cl)c(C(F)(F)F)c1`, the growth is 14.2% in the assay on DU-145 prostate; 10.1% with K-562 leukemia; -26.7% (active) with MALME-3M melanoma; -19.8% (active) with MDA-MB-231 breast; -14.3% (active) with RXF 393 renal; 12% in the assay on SF-268 CNS. Moreover, the growth with SF-295 CNS is -74% (active); in the assay on SF-539 CNS, -7.49% (active); with UACC-257 melanoma, -5.73% (active); in the assay on M14 melanoma, 21.5%.

Consider `COc1ccc(C(=O)Nc2sc3c(c2C#N)CCC(=O)C3)cc1C(F)(F)F`, for which the growth with DU-145 prostate was 25.3%; in the assay on K-562 leukemia it was 3.54% (active); in the assay on MALME-3M melanoma it was -52.3% (active); with MDA-MB-231 breast, -50.8% (active); in the assay with RXF 393 renal it was -41.9% (active); in the assay with SF-268 CNS, 26.8%. For the same compound, the growth with SF-295 CNS was -15.4% (active); with SF-539 CNS it was -82.7% (active); with UACC-257 melanoma, -15.8% (active); with M14 melanoma it was -16.8% (active).

In the case of `Cc1cccc(NC(=O)CSc2nc3ccc(F)cc3c(=O)n2-c2ccc(Cl)cc2)c1C`, the growth was 69.6% in the assay with DU-145 prostate; 84.3% in the assay with K-562 leukemia; 65.5% in the assay with MALME-3M melanoma; 51.8% in the assay with MDA-MB-231 breast; 18.8% in the assay on RXF 393 renal; 59.1% in the assay on SF-268 CNS. The growth with SF-295 CNS is 57.5%; in the assay with SF-539 CNS, 25.7%; with UACC-257 melanoma, 87.7%; with M14 melanoma, 74%.

`COc1ccc(/C(C)=N/N=C2C(=O)N(C)c3ccc(Br)cc32)cc1S(N)(=O)=O`: the growth with DU-145 prostate is 86.1%; with K-562 leukemia, 93.1%; with MALME-3M melanoma, 64.2%; in the assay with MDA-MB-231 breast, 56.7%; with RXF 393 renal it was 57.4%; with SF-268 CNS, 33.4%. Also, the growth in the assay on SF-295 CNS was 47.4%; in the assay with SF-539 CNS, 43.3%; in the assay with UACC-257 melanoma it was 83.1%; in the assay with M14 melanoma it was 87.1%.

In the case of `C=C1CCC2C3(C)COC(c4cccc(F)c4)OC3CCC2(C)C1CC(O)C1=CCOC1=O` (stereo not given), the growth with DU-145 prostate is 72.8%; with K-562 leukemia, 24.1%; with MALME-3M melanoma, 90.8%; in the assay with MDA-MB-231 breast, 67.5%; in the assay on RXF 393 renal, 57.2%; with SF-268 CNS, 106%. Besides, the growth is 74.5% with SF-295 CNS, 84.8% in the assay on SF-539 CNS, 72.7% in the assay on UACC-257 melanoma and 61.1% with M14 melanoma.

For the compound `C=C(c1ccc(OC)c(N)c1)c1cc(C)nc2ccccc12`, the growth is 14.9% with DU-145 prostate; 11.3% with K-562 leukemia; 49.9% in the assay with MALME-3M melanoma; 10.5% in the assay on MDA-MB-231 breast; 51.4% in the assay with RXF 393 renal; 24.3% in the assay on SF-268 CNS. In addition, the growth in the assay on SF-295 CNS was 6.83% (active); with SF-539 CNS, -34.2% (active); in the assay with UACC-257 melanoma, 63.3%; with M14 melanoma, 16%.

Take `COc1ccc2[nH]c(=O)c(CSc3cccc(N)c3)cc2c1`: the growth is 59.4% in the assay on DU-145 prostate; 15.6% with K-562 leukemia; 97.1% with MALME-3M melanoma; 72.7% in the assay with MDA-MB-231 breast; 84.8% in the assay with RXF 393 renal; 58% in the assay with SF-268 CNS. The growth in the assay on SF-295 CNS was 31.2%; with SF-539 CNS it was 71.3%; in the assay with UACC-257 melanoma it was 62.3%; with M14 melanoma it was 24%.

With `O=C(c1ccc(Cl)cc1)C1[C@H](c2ccccc2Br)[C@@H](c2ccccc2)NC12C(=O)Nc1ccc(Br)cc12` (stereo not given in full), the growth was 29.7% with DU-145 prostate; 6.68% (active) in the assay on K-562 leukemia; 50.1% in the assay with MALME-3M melanoma; 2.81% (active) in the assay with MDA-MB-231 breast; -26.1% (active) in the assay on RXF 393 renal; 32.7% with SF-268 CNS. The growth with SF-295 CNS was 14.9%; in the assay on SF-539 CNS, 30.2%; with UACC-257 melanoma, 10.3%; with M14 melanoma, 27.5%.

With `COc1cc(NC(=O)c2cc(-c3ccc(F)cc3F)ccc2O)cc(OC)c1OC`, the growth in the assay on DU-145 prostate is 34.3%; in the assay with K-562 leukemia, 14%; in the assay with MALME-3M melanoma, 17.4%; in the assay with MDA-MB-231 breast it was 47.5%; in the assay on RXF 393 renal it was 75.9%; with SF-268 CNS it was 25.9%. For the same compound, the growth in the assay with SF-295 CNS is 65.5%; with SF-539 CNS, 50.8%; with UACC-257 melanoma it was 55.3%; in the assay with M14 melanoma, 55.8%.

In the case of `CC1=C2C(=C[C@@](C)(COCOCCCl)[C@@H]2O)C(=O)[C@](C)(O)C12CC2`, the growth in the assay with DU-145 prostate is -11.1% (active); in the assay on K-562 leukemia, 8.32% (active); in the assay on MALME-3M melanoma, -84.9% (active); in the assay with MDA-MB-231 breast, -44.7% (active); in the assay with RXF 393 renal, -78.4% (active); with SF-268 CNS it was -9.66% (active). The growth with SF-295 CNS was -30.2% (active); in the assay with SF-539 CNS, -65% (active); with UACC-257 melanoma it was -30.3% (active); with M14 melanoma, -16% (active).

Take `NS(=O)(=O)c1ccc(N=Nc2c(O)n(CC(=O)Nc3ccccc3Br)c3ccccc23)cc1`: the growth with DU-145 prostate was 34.7%; with K-562 leukemia, 27.2%; in the assay with MALME-3M melanoma, 26.5%; in the assay with MDA-MB-231 breast it was 11.2%; with RXF 393 renal it was 27.6%; with SF-268 CNS, 86.6%. In addition, the growth in the assay on SF-295 CNS is 25.8%; in the assay on SF-539 CNS, 5.32% (active); in the assay with UACC-257 melanoma, 50%; in the assay on M14 melanoma, 27.9%.

`Cc1ccc2nc3c(nc2c1)c1cc(I)ccc1n3CCN(C)C`: the growth was 13% in the assay with DU-145 prostate; 4.47% (active) in the assay with K-562 leukemia; 9.73% (active) with MALME-3M melanoma; 14.8% in the assay with MDA-MB-231 breast; 29.8% in the assay with RXF 393 renal; 45.4% in the assay on SF-268 CNS. Besides, the growth in the assay on SF-295 CNS is 17.3%; in the assay with SF-539 CNS it was 26.4%; in the assay with UACC-257 melanoma, 41.9%; in the assay with M14 melanoma, 16.3%.

Source of the values: PubChem BioAssay (NCI).
